{
  "source": "the supplement of paper PMC12669032",
  "data": [
    {"test_system": "Bacteroides thetaiotaomicron", "test": "growth AUC relative to DMSO control (median of replicates) (fraction); higher = more growth (less inhibition), active = hit call of the paper", "settings": "20 µM; 24 h;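 active = AUC reduced over 20% with Padj below 0.05 in at least 2 of 3 replicates; inactive = otherwise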", "in_short": "(§1)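 Gut bacterial monocultures were grown anaerobically at 37 °C in mGAM, starting at OD600 0.05, with 20 µM compound (1% DMSO) in round-bottom 96-well plates under pierced gas-permeable seals. OD600 was read hourly for 24 h. Area under the growth curve (minimum OD set to 0) was normalised to the plate median of DMSO controls, or to row and column medians on the industrial chemical plate. The value is the median of three biological replicates grown on separate days.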", "values": [
      {"compound": "NC(=O)Cc1cccc2ccccc12", "growth AUC": "1.03 (inactive)"},
      {"compound": "CC(C)c1ccccc1", "growth AUC": "0.999 (inactive)"},
      {"compound": "CCCCCCCCSCCO", "growth AUC": "0.975 (inactive)"},
      {"compound": "CN(C)C(=O)Nc1ccc(Cl)c(Cl)c1", "growth AUC": "0.99 (inactive)"},
      {"compound": "c1ccc(Nc2ccccc2)cc1", "growth AUC": "1 (inactive)"},
      {"compound": "CC1=C(C(=O)Nc2ccccc2)CCCO1", "growth AUC": "0.99 (inactive)"},
      {"compound": "CCOC(=O)C(C)Oc1ccc(Oc2nc3ccc(Cl)cc3o2)cc1", "note": "(racemic)", "growth AUC": "0.971 (inactive)"},
      {"compound": "O.O=C(Nc1ccc([N+](=O)[O-])cc1Cl)c1cc(Cl)ccc1O", "growth AUC": "0.00758 (active)"},
      {"compound": "CN(C)C(N)=O", "growth AUC": "0.99 (inactive)"},
      {"compound": "COC(=O)c1c(Cl)nn(C)c1S(=O)(=O)NC(=O)Nc1nc(OC)cc(OC)n1", "growth AUC": "0.991 (inactive)"},
      {"compound": "N#Cc1ccccc1NC(=O)c1snc(Cl)c1Cl", "growth AUC": "1 (inactive)"},
      {"compound": "COCC(=O)N(c1c(C)cccc1C)C(C)C(=O)O", "note": "(stereo not given)", "growth AUC": "1.04 (inactive)"},
      {"compound": "COCCN(C(=O)CO)c1c(C)cccc1C(=O)O", "growth AUC": "1.01 (inactive)"},
      {"compound": "CNC(=O)Nc1nc2ccccc2s1", "growth AUC": "1.01 (inactive)"},
      {"compound": "O=C(O)COc1ccc(Cl)c2cccnc12", "growth AUC": "0.997 (inactive)"},
      {"compound": "CC(C)([CH2][Sn]([CH2]C(C)(C)c1ccccc1)([CH2]C(C)(C)c1ccccc1)[O][Sn]([CH2]C(C)(C)c1ccccc1)([CH2]C(C)(C)c1ccccc1)[CH2]C(C)(C)c1ccccc1)c1ccccc1", "growth AUC": "1.02 (inactive)"},
      {"compound": "CN(C)C(=O)Nc1ccc(Oc2ccc(Cl)cc2)cc1", "growth AUC": "0.92 (inactive)"},
      {"compound": "CCc1ccc(O)cc1", "growth AUC": "0.989 (inactive)"},
      {"compound": "Cc1nn(C)c(F)c1C(=O)Nc1ccccc1C(C)CC(C)C", "note": "(stereo not given)", "growth AUC": "0.968 (inactive)"},
      {"compound": "CCc1cccc(C)c1NC(=O)C(=O)O", "growth AUC": "0.942 (inactive)"},
      {"compound": "CCCCC(CC)COC(=O)COc1ccc(Cl)cc1C", "note": "(stereo not given)", "growth AUC": "0.987 (inactive)"}
    ]},
    {"test_system": "Bacteroides uniformis", "test": "growth AUC relative to DMSO control (median of replicates) (fraction); higher = more growth (less inhibition), active = hit call of the paper", "settings": "20 µM; 24 h", "in_short": "as §1", "values": [
      {"compound": "CC(C)c1cccc2c(=O)c3ccccc3sc12", "growth AUC": "0.995 (inactive)"},
      {"compound": "CP(=O)(O)CCC(=O)O", "growth AUC": "0.967 (inactive)"},
      {"compound": "ClC(COCC(Cl)C(Cl)(Cl)Cl)C(Cl)(Cl)Cl", "note": "(stereo not given)", "growth AUC": "0.918 (inactive)"},
      {"compound": "CCc1cccc(C)c1N(C(=O)CS(=O)(=O)[O-])C(C)COC.[Na+]", "note": "(stereo not given)", "growth AUC": "0.993 (inactive)"},
      {"compound": "COCC(=O)N(c1c(C)cccc1C(=O)O)C(C)C(=O)O", "note": "(stereo not given)", "growth AUC": "0.974 (inactive)"},
      {"compound": "COC(=O)C(C)Oc1ccc(Oc2ccc(C(F)(F)F)cn2)cc1", "note": "(stereo not given)", "growth AUC": "0.968 (inactive)"},
      {"compound": "O=S(Cc1ccc(Cl)cc1)c1ccc(Cl)cc1", "note": "(stereo not given)", "growth AUC": "0.983 (inactive)"},
      {"compound": "O=C(O)c1ccc(Cl)cc1Cl", "growth AUC": "0.977 (inactive)"},
      {"compound": "Nc1ccc(S(=O)(=O)Nc2cnc3ccccc3n2)cc1", "growth AUC": "0.984 (inactive)"},
      {"compound": "COC(=O)c1ccc(CNS(C)(=O)=O)cc1S(=O)(=O)NC(=O)Nc1nc(OC)cc(OC)n1", "growth AUC": "1.01 (inactive)"},
      {"compound": "CC(C)(NC(=O)NCc1ccccc1Cl)c1ccccc1", "growth AUC": "0.983 (inactive)"},
      {"compound": "CCC(C)Nc1nc(N)nc(Cl)n1", "note": "(stereo not given)", "growth AUC": "0.949 (inactive)"},
      {"compound": "Cc1cccc(C)c1N(C(=O)CCl)C1CCOC1=O", "note": "(stereo not given)", "growth AUC": "0.894 (inactive)"},
      {"compound": "CC(C)(NC(=O)C(Br)C(C)(C)C)c1ccccc1", "note": "(stereo not given)", "growth AUC": "1.06 (inactive)"},
      {"compound": "O=C(O)Cc1cccc2ccccc12", "growth AUC": "1.04 (inactive)"},
      {"compound": "NC(Cn1cncn1)C(=O)O", "note": "(stereo not given)", "growth AUC": "0.998 (inactive)"},
      {"compound": "CCc1nc2ncnn2c(N)c1CCCCCC(=O)O.Cl", "growth AUC": "1.02 (inactive)"},
      {"compound": "Cn1cc(C(=O)Nc2ccccc2-c2cc(F)c(F)c(F)c2)c(C(F)F)n1", "growth AUC": "0.984 (inactive)"},
      {"compound": "NC(=O)Cc1cccc2ccccc12", "growth AUC": "1.01 (inactive)"},
      {"compound": "CC(C)c1ccccc1", "growth AUC": "0.999 (inactive)"},
      {"compound": "CCCCCCCCSCCO", "growth AUC": "1 (inactive)"},
      {"compound": "CN(C)C(=O)Nc1ccc(Cl)c(Cl)c1", "growth AUC": "0.954 (inactive)"},
      {"compound": "c1ccc(Nc2ccccc2)cc1", "growth AUC": "0.981 (inactive)"},
      {"compound": "CC1=C(C(=O)Nc2ccccc2)CCCO1", "growth AUC": "1.06 (inactive)"},
      {"compound": "CCOC(=O)C(C)Oc1ccc(Oc2nc3ccc(Cl)cc3o2)cc1", "note": "(racemic)", "growth AUC": "0.981 (inactive)"},
      {"compound": "O.O=C(Nc1ccc([N+](=O)[O-])cc1Cl)c1cc(Cl)ccc1O", "growth AUC": "0.0308 (active)"},
      {"compound": "CN(C)C(N)=O", "growth AUC": "0.971 (inactive)"},
      {"compound": "COC(=O)c1c(Cl)nn(C)c1S(=O)(=O)NC(=O)Nc1nc(OC)cc(OC)n1", "growth AUC": "1 (inactive)"},
      {"compound": "N#Cc1ccccc1NC(=O)c1snc(Cl)c1Cl", "growth AUC": "0.974 (inactive)"},
      {"compound": "COCC(=O)N(c1c(C)cccc1C)C(C)C(=O)O", "note": "(stereo not given)", "growth AUC": "0.997 (inactive)"},
      {"compound": "COCCN(C(=O)CO)c1c(C)cccc1C(=O)O", "growth AUC": "0.961 (inactive)"},
      {"compound": "CNC(=O)Nc1nc2ccccc2s1", "growth AUC": "0.966 (inactive)"},
      {"compound": "O=C(O)COc1ccc(Cl)c2cccnc12", "growth AUC": "1 (inactive)"},
      {"compound": "CC(C)([CH2][Sn]([CH2]C(C)(C)c1ccccc1)([CH2]C(C)(C)c1ccccc1)[O][Sn]([CH2]C(C)(C)c1ccccc1)([CH2]C(C)(C)c1ccccc1)[CH2]C(C)(C)c1ccccc1)c1ccccc1", "growth AUC": "0.993 (inactive)"},
      {"compound": "CN(C)C(=O)Nc1ccc(Oc2ccc(Cl)cc2)cc1", "growth AUC": "1.02 (inactive)"},
      {"compound": "CCc1ccc(O)cc1", "growth AUC": "1.01 (inactive)"},
      {"compound": "Cc1nn(C)c(F)c1C(=O)Nc1ccccc1C(C)CC(C)C", "note": "(stereo not given)", "growth AUC": "0.947 (inactive)"},
      {"compound": "CCc1cccc(C)c1NC(=O)C(=O)O", "growth AUC": "1 (inactive)"},
      {"compound": "CCCCC(CC)COC(=O)COc1ccc(Cl)cc1C", "note": "(stereo not given)", "growth AUC": "0.943 (inactive)"}
    ]}
  ]
}
